Assay outcomes (PubChem BioAssay)
TDP1 block: qHTS Assay for Inhibitors of Tyrosyl-DNA Phosphodiesterase (TDP1); recombinant TDP1, AlphaScreen DNA substrate cleavage; Potency, µM (titrated, usually from 130 µM), most hits filed as inhibitors; 0.28% of 350,000 active; AID 485290, 2010; further: nearly all actives have a fitted effect of over 40% in size
Target sequence (Q9NUW8 whole entry, looked up): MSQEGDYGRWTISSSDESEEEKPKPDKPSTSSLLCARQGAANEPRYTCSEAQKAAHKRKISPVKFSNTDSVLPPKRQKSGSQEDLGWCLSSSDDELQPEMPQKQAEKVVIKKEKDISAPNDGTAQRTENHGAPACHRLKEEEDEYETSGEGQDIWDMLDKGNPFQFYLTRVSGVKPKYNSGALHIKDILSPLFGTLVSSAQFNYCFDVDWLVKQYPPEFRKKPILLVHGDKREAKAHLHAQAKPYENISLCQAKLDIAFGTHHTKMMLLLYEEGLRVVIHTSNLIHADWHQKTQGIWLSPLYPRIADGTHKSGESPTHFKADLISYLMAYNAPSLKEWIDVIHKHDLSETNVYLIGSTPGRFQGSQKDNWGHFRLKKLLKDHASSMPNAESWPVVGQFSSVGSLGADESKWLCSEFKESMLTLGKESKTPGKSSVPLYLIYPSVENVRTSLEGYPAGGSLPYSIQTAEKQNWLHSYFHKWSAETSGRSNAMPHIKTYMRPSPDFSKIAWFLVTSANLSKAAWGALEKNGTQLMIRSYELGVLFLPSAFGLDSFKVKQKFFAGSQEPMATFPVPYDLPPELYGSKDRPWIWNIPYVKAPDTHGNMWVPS
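Recombinant E. coli-expressed Tdp1 (1 nM) preincubated with compound 15 min at RT, then 5'-biotin/3'-phosphotyrosine-FITC DNA substrate (15 nM) added for 5 min. AlphaScreen beads (10 ug/ml) added, 10 min RT; tyrosine-FITC cleavage read as signal loss.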
IL1B secr inh: qHTS for Inhibitors of Inflammasome Signaling: IL-1-beta AlphaLISA Primary Screen | THP-1 LPS/ATP IL-1B secretion, AlphaLISA, 16 h; stronger effect = lower value | activity change, % at 57.5 µM | 4.7% of 360,000 active; in the data active means activity change below about -50%; inconclusive means mostly about -30% to -49%
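THP-1 cells pretreated 1 hr with compounds (up to 57.5 uM final), then stimulated with LPS (250 ng/mL final) plus ATP (1.25 mM final); secreted IL-1B measured by AlphaLISA after 16 hr, decreased signal indicating inhibition.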
CtBP-E1A blk: qHTS Assay for Inhibitors of the CtBP/E1A Interaction. CtBP / adenovirus E1A interaction (AlphaScreen). AlphaScreen GST-E1A/His-CtBP binding, 1536-well; stronger effect = lower value. activity change, % (no concentration beside the values). 0.49% of 340,000 active. AID 651724, 2012; in the data active means activity change below about -65%; inconclusive means mostly about -30% to -63%
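AlphaScreen with 125 nM GST-E1A and 125 nM His-CtBP (5X stocks) in Tris pH 8.0, 300 mM NaCl, BSA, Tween 20, TCEP. Compounds preincubated 2 h at 37 deg C, then glutathione donor/nickel acceptor beads added for 1 h at 37 deg C in dark.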
Six1-Eya2 inh: qHTS Assay for Inhibitors of the Six1/Eya2 Interaction; Homeobox protein SIX1 (Homo sapiens) + Protein phosphatase EYA2 (Homo sapiens), …; AlphaScreen GST-Six1/His-Eya2 binding, biochemical; stronger effect = lower value; activity change, % (test concentration not listed); 0.56% of 360,000 active; AID 651725, 2012; in the data active means activity change below about -65%; inconclusive means mostly about -30% to -63%
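AlphaScreen luminescence read after one hour at 37 °C in darkness. Pin-transferred compounds met GST-Six1 and His-Eya2 protein (5X stock 250 nM/500 nM) plus glutathione donor and Ni-chelate acceptor beads (5X, 50 ug/mL).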
TDP1 cell noCPT: qHTS for Inhibitors of human tyrosyl-DNA phosphodiesterase 1 (TDP1): qHTS in cells in absence of CPT; DT40 Tdp1-/- hTDP1 cells, no CPT, ATP luminescence, 48 h; Potency, µM (doses to about 46.2 µM), hits mostly inhibitors; 15% of 420,000 active; further: nearly all actives have a fitted effect of over 55% in size
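Compound effects on proliferation are scored in DT40 Tdp1-/-;hTDP1 cells in the absence of CPT. ATP levels (CellTiter-Glo luminescence) are recorded after a ≥48 hr, 37 °C incubation.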
DT40 TDP1 CPT: qHTS for Inhibitors of human tyrosyl-DNA phosphodiesterase 1 (TDP1): qHTS in cells in presence of CPT; 12% of 420,000 active; Potency, µM (series often up to 46.2 µM), most hits filed as inhibitors; AID 686979, 2013; chicken DT40 Tdp1-/-;hTDP1 cells + 20 nM CPT, ATP luminescence, 48 h; further: nearly all actives have a fitted effect of over 55% in size
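Chicken DT40 Tdp1-/- cells complemented with human TDP1, 400 cells/well, exposed to compounds plus 20 nM camptothecin for at least 48 h at 37 C; viability read as ATP content by CellTiter-Glo luminescence.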
Large screens that a line does not name were inactive. Shown are actives, neighbours in structure and some others; about 18% of the full set was active somewhere. Unless noted, the call rests on the fitted dose curve; in most records, active means well fitted curve in the direction sought with a large enough effect; inconclusive means small, poorly fitted or top-dose-only effect, or another doubt; inactive means no such curve, though single readings can be large; an effect the other way counts as inactive or inconclusive.

Cn1cccc1/C=N/NC(=O)c1ccccn1	TDP1 cell noCPT inconclusive, DT40 TDP1 CPT inconclusive
CCOC(=O)C1=NN(c2ccccc2)C2(S1)SC(C(C)=O)=C(C)N2c1ccccc1 (configuration not stated)	TDP1 cell noCPT 15µM, DT40 TDP1 CPT inconclusive
CN(C)C(=O)CCC(=O)NCC1Cc2cccc(-c3ccccc3C(F)(F)F)c2O1 (configuration not stated)	DT40 TDP1 CPT inconclusive (no result: TDP1 block, IL1B secr inh, CtBP-E1A blk, Six1-Eya2 inh)
COc1ccc(-n2c(C)nc3c(cnn3-c3ccc(C)c(C)c3)c2=O)cc1	TDP1 cell noCPT 14.6µM, DT40 TDP1 CPT 23.1µM
COCCNC(=O)c1cnn2c1NC(c1ccco1)CC2C(F)(F)F (configuration not stated)	none
Cc1ccc2c(c1)C=CC(C)N2C(=O)c1ccccc1 (configuration not stated)	TDP1 cell noCPT 16µM, DT40 TDP1 CPT inconclusive
Cc1nc(C(=O)Nc2cccc(Cl)c2Cl)nn1-c1cc(OC(C)C)c(Cl)cc1Cl	TDP1 cell noCPT inconclusive
O=C(Nc1ccccc1)Nc1ccc(Cl)nc1Cl	IL1B secr inh -79, TDP1 cell noCPT inconclusive, DT40 TDP1 CPT inconclusive (no result: TDP1 block)
CN(C)CC[n+]1ccc(C(=O)c2ccccc2)cc1	TDP1 cell noCPT 2.6µM, DT40 TDP1 CPT 4.1µM (no result: TDP1 block)
Cc1ccc(NC(=O)C2CCCN(S(=O)(=O)c3cccc4cccnc34)C2)cc1 (configuration not stated)	TDP1 cell noCPT 21µM, DT40 TDP1 CPT inconclusive
CCOc1ccc(-c2ncncc2-c2ccccc2OC)c(O)c1	TDP1 cell noCPT 23µM, DT40 TDP1 CPT 13µM (no result: TDP1 block)
CC(=O)C[C@@H](O)CC(=O)[C@@H]1OC(=O)[C@@H](C)CCCCc2ccccc21	none
CCOc1ccc(C(C)C)cc1S(=O)(=O)N1CCN(C(=O)c2ccco2)CC1	none
COc1cc(/C=N/NC(=O)CN(Cc2ccco2)S(=O)(=O)c2ccccc2)ccc1O	CtBP-E1A blk -92, Six1-Eya2 inh -82
CC1=CC(C)(C)Nc2cc(C)c(C)cc21	none
CN(CC1CCCO1)S(=O)(=O)c1ccc(C(=O)Nc2nc3cc4c(cc3s2)OCO4)cc1 (configuration not stated)	TDP1 cell noCPT 10.3µM, DT40 TDP1 CPT 7.31µM (no result: TDP1 block)
CCN(CC)S(=O)(=O)c1ccc(N2CCOCC2)c(NC(=O)COc2ccccc2C)c1	IL1B secr inh -56, TDP1 cell noCPT 18µM, DT40 TDP1 CPT 21µM
O=C(/C=C/c1ccc(F)cc1)N1CCN(S(=O)(=O)/C=C/c2ccccc2)CC1	none
Cc1nc2c(cnn2-c2ccc(Cl)cc2)c(=O)n1-c1ccc(N2CCC(C)CC2)cc1	none (no result: IL1B secr inh, CtBP-E1A blk, Six1-Eya2 inh, TDP1 cell noCPT, DT40 TDP1 CPT)
O=C1OC(N2C(=O)CC[C@H]2C(=O)Nc2ccc(F)c(F)c2)c2ccccc21 (some centres not stated)	none (no result: TDP1 block)
CCOC(=O)c1c(C)oc2nc(C)nc(N3CCN(c4cccc(C)c4C)CC3)c12	TDP1 cell noCPT 18µM, DT40 TDP1 CPT 21µM (no result: IL1B secr inh, CtBP-E1A blk, Six1-Eya2 inh)
Cn1c(SCC(=O)Nc2ccc(Cl)cn2)nnc1C1CC1	IL1B secr inh -78
O=[N+]([O-])c1ccccc1S(=O)(=O)N1CCCC(C(F)(F)F)C1 (configuration not stated)	TDP1 cell noCPT inconclusive
Cc1nn2c(=O)cc(COC(=O)Cc3ccccc3)nc2s1	none (no result: IL1B secr inh, CtBP-E1A blk, Six1-Eya2 inh)
CCOc1ccc(N(CC(=O)N/N=C/c2cc([N+](=O)[O-])ccc2Cl)S(C)(=O)=O)cc1	TDP1 cell noCPT 23µM, DT40 TDP1 CPT inconclusive
Cc1c(C(=O)OCC(=O)NCc2ccccc2)oc2ccccc12	none
